GLP-1R inv ag: acts as inverse agonist at human GLP-1 receptor; 410,000 tested, 1.6% active; AID 624417; Potency, µM (titrated, usually from 38.3 µM), without a hit: at the highest dose activity change, negative = inhibition, actives largely listed as inhibitors; HEK293 GLP-1R CRE-luciferase, luminescence, 24 h; GLP-1R form is constitutively active; further: on the % scale 0 is the no-effect control and ±100 the full control effect; nearly all actives have a fitted effect of over 55% in size
Target sequence (P43220 whole entry, looked up): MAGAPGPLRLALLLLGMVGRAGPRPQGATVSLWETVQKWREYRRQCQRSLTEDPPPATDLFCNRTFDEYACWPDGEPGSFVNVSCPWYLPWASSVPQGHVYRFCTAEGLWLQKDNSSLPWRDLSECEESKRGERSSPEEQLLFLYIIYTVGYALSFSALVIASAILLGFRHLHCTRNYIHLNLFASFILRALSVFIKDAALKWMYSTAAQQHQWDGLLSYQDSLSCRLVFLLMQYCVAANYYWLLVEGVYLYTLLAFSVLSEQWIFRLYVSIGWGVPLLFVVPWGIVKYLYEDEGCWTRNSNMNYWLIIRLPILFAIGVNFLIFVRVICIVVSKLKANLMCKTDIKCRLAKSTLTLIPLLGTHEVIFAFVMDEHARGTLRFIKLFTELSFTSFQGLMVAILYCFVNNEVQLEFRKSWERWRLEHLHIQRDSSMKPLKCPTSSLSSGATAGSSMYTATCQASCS
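Stable HEK293 clone (constitutively active GLP-1R + cAMP-response luciferase); 200 cells/uL plated, 12 h pre-culture, compound 24 hr, 37 deg C/5% CO2; detection reagent 12 min RT; luminescence.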
GLP-1R agonist: activates the human GLP-1 receptor. P43220. HEK293 GLP-1R CRE-luciferase, luminescence, 4-6 h; cells express a hypersensitive GLP-1R form. Potency, µM (highest dose often 45.6 µM), for the others: top-dose activation, usual class: activators. 380,000 tested, 0.007% active; further: % of control where 0% means no effect
BRCA1 expr up: increases BRCA1 expression | MCF7-BRCA1-FFLuc reporter, luminescence, 48 h; response scale: scaled: vehicle 0%, 10 µM genistein 100% | AID 624202 | 380,000 tested, 1.1% active | Potency, µM (doses to about 46.1 µM), inactives show at the top dose activation, actives largely listed as activators; further: nearly all actives have a fitted effect of over 80% in size
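Using MCF7 cells harboring a BRCA1 firefly luciferase reporter, plated 2 h before compound pinning, the screen measured luminescence after 48 h incubation. Responses were normalized to DMSO and 10 microM genistein, then fitted for concentration-effect.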
GLP1R cytotox: cytotoxicity in counter-screen for GLP-1R inverse agonists; HEK293 cAMP-luciferase reporter cells, luminescence, 24 h; Potency, µM (highest dose often 38.3 µM), for the others: top-dose activity change, negative = inhibition, usual class: inhibitors; 410,000 tested, 0.13% active; AID 624418;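 further: loss of luciferase light is scored as toxicity; on the % scale 0 is the no-effect control and ±100 the full control effect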
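A 23 nL compound transfer followed 12 hours of cell culture at 37 deg C; exposure then lasted 24 hr. Luciferase assay detection reagent was dispensed and plates read for luminescence after a 12 min room-temperature wait.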
* hit, by the source's call; ? = inconclusive; . = no result given; [ ] = another dose, or the depositor's remark. Rows were chosen to be rich in hits. Some 2.6% of all compounds tested hit in one or more screens of this group. The call rests on the fitted dose curve; in most records, active means well fitted curve in the direction sought with a large enough effect; inconclusive means small, poorly fitted or top-dose-only effect, or another doubt; inactive means no such curve, though single readings can be large; an effect the other way counts as inactive or inconclusive. Potency means the concentration at half of the fitted maximal effect.

SMILES	GLP-1R inv ag	GLP-1R agonist	BRCA1 expr up	GLP1R cytotox
Cc1ccc2nc(C3CCCN(C(=S)Nc4cccc(C)c4C)C3)[nH]c2c1 (stereo not drawn)	?	-8%	-81%	11µM*
O=C(/C=C/c1cccs1)Nc1cccc(NC(=O)/C=C/c2cccs2)n1	4µM*	-17%	1%	?
COC(=O)c1c(C)nc(C)c(C(=O)OC)c1-c1cccs1	17%	10%	-22%	12%
COC1CCCN(C(=O)c2ccc3oc(Cc4ccc(Cl)cc4)nc3c2)C1 (stereo not drawn)	-23%	4%	-1%	-19%
COc1ccc2c(c1)CC(C(=O)N1CCC(C(N)=O)CC1)CO2 (stereo not drawn)	9%	.	.	0%
C/C(CC(=O)Nc1ccccc1F)=N\NC(=O)Cc1ccc(Cl)cc1	-9%	11%	0%	4%
O=C(NC(=S)Nc1nc2ccccc2s1)c1cccs1	1%	-5%	-4%	2.5µM*
CCOc1ccccc1CNC(=O)c1cc(-c2ccc(OC)cc2)nc2ccc(C(C)C)cc12	-13%	.	.	-8%
N/C(=N\OC(=O)CCC1CCCC1)c1ccccn1	25%	-1%	7.1µM*	-1%
CCc1ccc(CN2CCc3nc(N4CCN(CC)CC4)ncc3C2)cc1	5µM*	.	.	-2%
Cc1ccc(NC(=O)COC(=O)c2csc3c2CCC(C)C3)cc1S(=O)(=O)N1CCCCC1 (stereo not drawn)	-5%	-7%	-42%	3%
COc1ccc(CCN2C(=S)N(C)C(=O)C2CC(=O)Nc2ccc(OC)cc2)cc1 (stereo not drawn)	?	17%	-19%	4%
Cc1cc(-c2ccccc2)nc(Oc2cccc(C(F)(F)F)c2)c1S(C)(=O)=O	10µM*	7%	-54%	7%
COc1ccc(C(=O)O/N=C(\N)c2ccc(OC)c(OC)c2)cc1	2%	1%	13µM*	-5%
Cc1cccc(-c2noc(C3CCCCC3)n2)c1	0%	0%	4.5µM*	11%
CC(Oc1ccc(F)cc1)C(=O)Nc1sc2c(c1C(=O)NCc1cccnc1)CCCC2 (stereo not drawn)	10µM*	1%	-71%	-24%
CC(C)C(=O)NC(Nc1cccc2cccnc12)C(Cl)(Cl)Cl (stereo not drawn)	?	-7%	-36%	0%
Fc1ccc(CNc2ccc(N3CCN(Cc4ccccc4)CC3)cc2)cc1	4.5µM*	-2%	-1%	-15%
COc1ccc(-c2noc(CCC(=O)NC3CCN(Cc4ccccc4)CC3)n2)cc1	?	1%	-31%	-12%
Cc1nnc(SCc2nnc(-c3cccs3)o2)n1Cc1ccccc1	-6%[7.66 µM]	0%	1%	-6%[7.66 µM]
COc1c2occc2c(OC(C)=O)c2c(=O)cc(C)oc12	10µM*	10%	-67%	-15%
Clc1ccccc1OCCCOc1cccc2cccnc12	?	7%	?	-1%
N/C(Cc1cccs1)=N\OC(=O)COc1ccccc1Cl	?	-1%	13µM*	-1%
CC1CCN(C(C(=O)Nc2ccc(C(C)C)cc2)c2ccc3c(c2)OCO3)CC1 (stereo not drawn)	4.5µM*	0%	-34%	-1%
Cc1ccccc1C(=O)NNS(=O)(=O)c1cccc([N+](=O)[O-])c1	-7%	13%	4%	-4%
SMILES	GLP-1R inv ag	GLP-1R agonist	BRCA1 expr up	GLP1R cytotox
O=C(Nc1nc(-c2cccc([N+](=O)[O-])c2)cs1)C(c1ccccc1)c1ccccc1	1.6µM*	-20%	-41%	50%
CCCCN1C(=O)C(=O)N(CC(=O)N2CCN(c3ccccc3)CC2)C1=O	-1%	7%	7%	0%
CCN1CCc2nc3sc(C(=O)Nc4cccc(Cl)c4C)c(N)c3cc2C1	?	.	.	-4%
CC(C)(C)OC(=O)C[C@H]1C/C=C\C[C@@H](CC(=O)N[C@H](CO)Cc2ccccc2)C(=O)NC[C@H](c2ccccc2)OC1=O	-13%	-1%	0%	?
Cc1c2ccccc2nc2c(F)c(N(C)C)c(F)c(F)c12	44%	15%	13µM*	162%
CCCCCCN1C[C@H](n2cc(-c3ccc(F)cc3)nn2)[C@@H](O)C[C@@H]1c1ccccc1	-19%	-3%	1%	3%
CC(C)C1C(c2ccccc2)N(C)C(c2ccccc2)CC1(O)c1ccccc1 (stereo not drawn)	0%	-14%	-22%	2%
COCCCNc1ncnc2c1nnn2C	12%	.	.	-6%
Cc1cccc2c(=O)c(C(=O)NCc3cccs3)c[nH]c12	12%	-2%	13µM*	7%
O=C(Nc1ccccc1)c1cc(C2CCCCN2C(=O)CCCc2ccccc2)on1 (stereo not drawn)	?	-1%	-6%	-6%
Cc1cc(N2CCOCC2)nc2ccc(NC(=S)N3CCN(c4ccccc4)CC3)cc12	?	0%	33%	?
Cc1cc(C)c2c(=O)cc(C(=O)Nc3ccc(S(=O)(=O)N(C)Cc4ccccc4)cc3)oc2c1	11%	.	.	-5%
O=C1CC(c2ccccc2)Cc2[nH]c(=O)c(-c3nc(-c4ccc(F)cc4)cs3)cc21 (stereo not drawn)	?	.	-50%	-20%
O=C(NCCC1=CCCCC1)C(=O)NCC(c1ccco1)N1CCN(c2ccccc2)CC1 (stereo not drawn)	-8%	-8%	-13%	-5%[1.53 µM]
CCN(CC)C(=S)NC(=O)c1ccc(F)cc1	?	7%	-17%	3.5µM*
O=c1[nH]c(=S)[nH]c2c1C(c1ccc(F)cc1)OC(C1CCCCC1)C2 (stereo not drawn)	1%	-2%	-16%	3%
NS(=O)(=O)c1cccc(NC(=S)NC(=O)C23CC4CC(CC(C4)C2)C3)c1	1.3µM*	10%	-19%	-16%
O=C(/C=C/Nc1ccccc1)c1ccc(Cl)cc1Cl	11µM*	-4%	?	10%
COc1cccc(-c2nnc(-c3ccc(C(F)(F)F)cc3)o2)c1	5%	-4%	13µM*	-34%
O=C(NNc1ccccc1)OCc1ccccc1	?	3%	11µM*	-26%
Cc1c(N(C)C)nc2ccccc2c1N	13%	4%	14%	7%
COc1ccccc1-c1nnc(-c2ccc(C)cc2)o1	8%	18%	60%	14%
COc1ccccc1N=Nc1ccc(O)c2ncccc12	?	-10%	-60%	1.3µM*
COc1ccc(/C=C/C(=O)C(C(N)=O)=C2SCCS2)cc1	14%	-22%	3%	-1%
c1ccc(Oc2nc(-c3ccccn3)nc3ccccc23)cc1	?	12%	56%	?
CCC1=NN(C(=O)c2ccc(Br)cc2)C(O)(c2ccccc2)C1 (stereo not drawn)	0.56µM*	-3%	-58%	?
Cc1ccc(S(=O)(=O)N2CCOC2C(Cl)(Cl)Cl)cc1 (stereo not drawn)	10µM*	1%	-1%	3%
CCN(CCn1cccn1)C(=O)c1cc(COc2ccc(F)c(F)c2)on1	-25%	0%	62%	-7%
Cn1c(Oc2ccc(F)cc2F)c(C=O)c2ccccc21	?	21%	-1%	-7%
